Results published in PubChem BioAssay (NCI).
The panel holds about 83,000 compounds, 20% with a hit somewhere; the sample as a whole holds those more often.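 Cell lines were cultured in 96-well plates, exposed to a single compound concentration, and assessed for percent growth 48 hours later.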 Calls of active or inactive are those of the source. The calls were made as follows: active = growth percent below 10; inactive = the rest.

What was measured:
Test in all cases: NCI-60 one-dose screen, 48 h (100 = growth as untreated, 0 = no growth, -100 = all killed)
Conditions in all cases: 10 µM unless noted
[1] = test system: NCI-H23 lung
[2] = test system: NCI-H226 lung
[3] = test system: NCI-H322M lung
[4] = test system: HOP-62 NSCLC
[5] = test system: NCI-H460 lung
[6] = test system: HOP-92 NSCLC
[7] = test system: NCI-H522 lung
[8] = test system: A549/ATCC NSCLC
[9] = test system: 786-0 renal
[10] = test system: COLO 205 colon
[11] = test system: DU-145 prostate
[12] = test system: K-562 leukemia
[13] = test system: MALME-3M melanoma
[14] = test system: MDA-MB-231 breast
[15] = test system: RXF 393 renal
[16] = test system: SF-268 CNS
[17] = test system: SF-295 CNS
[18] = test system: SF-539 CNS
[19] = test system: UACC-257 melanoma
[20] = test system: M14 melanoma

Measured: growth

COc1cccc(Nc2nc(SC)nc(-c3cccc([N+](=O)[O-])c3)c2C#N)c1
inactive: [1] 78.3% | [2] 19.3% | [3] 74% | [4] 27% | [5] 41.7% | [6] 62.9% | [7] 72.1% | [8] 28% | [9] 36.4% | [10] 82.1% | [11] 81.4% | [12] 85.4% | [13] 72.7% | [14] 65.8% | [15] 68.2% | [16] 88% | [17] 62.6% | [18] 81.4% | [19] 88.5% | [20] 83.4%

C=C(C)[C@@H]1CC[C@]2(C(N)=O)CC[C@]3(C)[C@H](CC[C@@H]4[C@@]5(C)C/C(=C/c6ccco6)C(=O)C(C)(C)[C@@H]5CC[C@]43C)[C@@H]12
inactive: [1] 98% | [2] 95.8% | [3] 98.9% | [4] 98.5% | [5] 96% | [6] 103% | [7] 78.8% | [8] 86.6% | [9] 95.3% | [10] 113% | [11] 92.6% | [12] 80.1% | [13] 87% | [14] 94.5% | [15] 94.2% | [16] 90.9% | [17] 90.2% | [18] 98.6% | [19] 97.8% | [20] 85.1%

COC(=O)c1ccc(NC(=O)c2ccc(-c3cccc([N+](=O)[O-])c3)o2)cc1
inactive: [1] 87.3% | [2] 73.9% | [3] 94.3% | [4] 107% | [5] 101% | [6] 94.6% | [7] 94.2% | [8] 108% | [9] 103% | [10] 108% | [11] 110% | [12] 105% | [13] 90.3% | [14] 90.3% | [15] 92.7% | [16] 97.6% | [17] 94.9% | [18] 90.5% | [19] 102% | [20] 101%

CSc1nc(NCc2ccccc2)c(C#N)c(-c2cccc([N+](=O)[O-])c2)n1
inactive: [1] 93.7% | [2] 94.5% | [3] 95.7% | [4] 89.2% | [5] 97% | [6] 77.7% | [7] 85.4% | [8] 88.4% | [9] 96.6% | [10] 110% | [11] 103% | [12] 90.7% | [13] 113% | [14] 82.7% | [15] 102% | [16] 94.3% | [17] 98.9% | [18] 104% | [19] 109% | [20] 98%

O=C(N=Nc1c(O)[nH]c2ccc(Br)cc12)c1cc(-c2ccccc2)on1
inactive: [1] 96.9% | [2] 99.8% | [3] 108% | [4] 102% | [5] 101% | [6] 96.8% | [7] 85% | [8] 103% | [9] 105% | [10] 125% | [11] 110% | [12] 109% | [13] 89.5% | [14] 100% | [15] 117% | [16] 100% | [17] 97.1% | [18] 97.6% | [19] 110% | [20] 104%

COCCNc1ccc2c3c(cccc13)C(=O)N(CCN(C)C)C2=O
active: [2] 5.99% | [5] -21.9% | [7] -25.6% | [8] 5.73% | [10] 6.86% | [12] -7.82% | [15] -23.7%
inactive: [1] 25.6% | [3] 23.1% | [4] 50.9% | [6] 18.4% | [9] 32.1% | [11] 27.7% | [13] 22.2% | [14] 46.6% | [16] 26.3% | [17] 16.8% | [18] 22.9% | [19] 16.8% | [20] 29%

Cn1cc(C(=O)c2nc(-c3c[nH]c4ccc(Br)cc34)no2)c2cc(F)ccc21
inactive: [1] 84.9% | [2] 81.5% | [3] 95.7% | [4] 103% | [5] 97% | [6] 85.4% | [7] 90.5% | [8] 104% | [9] 103% | [10] 98.3% | [11] 106% | [12] 102% | [13] 96.1% | [14] 89% | [15] 109% | [16] 99.2% | [17] 97.6% | [18] 99.1% | [19] 99.7% | [20] 100%

CC1=NN(c2nc(-c3ccc(Cl)cc3)c(C#N)c(N3CCOCC3)n2)C(=O)C1
active: [6] 6.28%
inactive: [1] 80.7% | [2] 89.8% | [3] 101% | [4] 87% | [5] 99.1% | [7] 78.9% | [8] 101% | [9] 49.1% | [10] 104% | [11] 102% | [12] 101% | [13] 42% | [14] 91.9% | [15] 43.4% | [16] 91.1% | [17] 103% | [18] 97.9% | [19] 99.9% | [20] 90%

O=C(/C=C/c1cc(CN2CCOCC2)c(O)c2ncccc12)c1cc(CN2CCOCC2)c(O)c2ncccc12
active: [5] 9.34% | [6] -4.72% | [8] 2.72% | [19] -6.41%
inactive: [1] 30.5% | [2] 34.6% | [3] 45.5% | [4] 16% | [7] 14.4% | [9] 24.6% | [10] 30.2% | [11] 26.9% | [12] 10.4% | [13] 38.9% | [14] 30.6% | [15] 35.3% | [16] 30.2% | [17] 14.7% | [18] 15% | [20] 31.3%

Fc1ccc(CNc2cccc3[nH]c(C(F)(F)F)nc23)cc1
inactive: [1] 99.1% | [2] 93.1% | [3] 104% | [4] 80.3% | [5] 83% | [7] 79.7% | [8] 89.2% | [9] 110% | [10] 102% | [11] 93.5% | [12] 13% | [13] 103% | [14] 73.8% | [15] 99.1% | [16] 76.9% | [17] 89.9% | [18] 97% | [19] 101% | [20] 109%
active: [6] -9.4%

O=C(C(=O)c1ccc2c(c1)OCO2)c1ccc2c(c1)OCO2
inactive: [1] 111% | [2] 99.9% | [3] 122% | [4] 101% | [5] 96.6% | [6] 101% | [7] 102% | [8] 99.1% | [9] 109% | [10] 109% | [11] 111% | [12] 108% | [13] 104% | [14] 100% | [15] 105% | [16] 99% | [17] 120% | [18] 114% | [19] 87.8% | [20] 101%

O=C(N/N=C/c1ccccc1O)c1ccccc1Nc1ccnc(C(F)(F)F)c1
inactive: [1] 30.2% | [3] 13.1% | [7] 24% | [8] 10.4% | [10] 14.7% | [11] 27.3% | [12] 17.7% | [14] 40.4% | [15] 18.7% | [16] 14.6%
active: [2] -11.7% | [4] -5.32% | [5] -13.2% | [6] 7.01% | [9] 0.0938% | [13] -0.966% | [17] 7.17% | [18] 0.988% | [19] -0.662% | [20] -14.3%

O=C1c2cc3c(cc2-c2c1c1ccc(Cl)cc1c(=O)n2CCCN1CCOCC1)OCO3
inactive: [1] 47.9% | [2] 24.9% | [3] 89.6% | [4] 26.2% | [5] 18.1% | [6] 80.4% | [7] 53.5% | [8] 48.7% | [9] 34.2% | [10] 54.8% | [11] 26.9% | [12] 44.5% | [13] 85.2% | [14] 111% | [15] 92.7% | [16] 43.6% | [17] 27.9% | [18] 22.7% | [19] 91.8% | [20] 25.3%

COc1ccc(C(=O)COc2ccc(/C=C3\Oc4ccc(OC)cc4C3=O)cc2)cc1
inactive: [1] 100% | [2] 89.5% | [3] 100% | [4] 115% | [5] 124% | [6] 63.4% | [8] 105% | [9] 114% | [10] 128% | [11] 116% | [12] 16.8% | [13] 102% | [14] 89.7% | [15] 110% | [16] 121% | [17] 81.9% | [18] 104% | [19] 94% | [20] 110%
active: [7] -29.6%

CCn1c(Cc2ccccc2Nc2c(Cl)cccc2Cl)nnc1SCC(=O)NN1C(=O)/C(=C/c2cc(OC)c(O)c(OC)c2)SC1=S
active: [7] -1.58%
inactive: [1] 48.3% | [2] 40.7% | [3] 42.2% | [4] 29.9% | [5] 22.1% | [6] 11.1% | [8] 60.9% | [9] 26.3% | [10] 44.9% | [11] 48.8% | [12] 19.4% | [13] 40.4% | [14] 60.9% | [15] 12.9% | [16] 36.4% | [17] 23.5% | [18] 13% | [19] 63.7% | [20] 19.5%
